Consider 40 compounds from PubChem BioAssay (Tox21).

Inconclusive results are not listed. Values without a mark were called inactive. Calls of active or inactive are those of the source. Calls follow the shape of the dose curve; as a rule, active = well fitted cell-killing curve with a large enough effect in the repeat runs; inconclusive = weak or mixed curves, or effect the other way; inactive = flat fitted curve, though single readings scatter.
% is scaled to controls: 0 for no effect and ±100 for the full control effect; potency is read from the fitted curve at half-maximal effect.

This test in a line: cAMP Responsive Elements (CRE) small molecule agonists, cell-based qHTS assay: qHTS cell viability counter screen (AID 2060914). Also: nearly all actives have a fitted effect of over 50% in size. As to conditions: CRE-bla HEK293T viability, CellTiter-Glo luminescence, 5 h; series mostly up to 92.4 µM; activity change, negative = cytotoxicity: at the top concentration. In a few lines:
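CRE-bla HEK293T cells in 10% dialyzed FBS medium were exposed to compounds for 3 h at 37C after 18 h plating. CellTiter-Glo was then added in the same wells, and luminescence was read after 30 min at room temperature.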
(qHTS replaces the single test concentration by a dilution series.)
As to `CCOC(=O)N(C)C(=O)CSP(=S)(OCC)OCC`, the “activity change, negative = cytotoxicity” value is -3.71%.

`ClCBr`: the “activity change, negative = cytotoxicity” value is 18.4%.

Take `C=CC(=O)OCC`: the “activity change, negative = cytotoxicity” value is 23.4%.

For `[CH3][Sn]([CH3])([Cl])[Cl]`, the Potency result was “inactive”.

Consider `N#CC(Br)(Br)C(N)=O`, for which the “activity change, negative = cytotoxicity” value was -3.63%.

Regarding `Cc1nnc2n1-c1sc(CCC(=O)N3CCOCC3)cc1C(c1ccccc1Cl)=NC2`, the “activity change, negative = cytotoxicity” value is 2.94% [at 42.5 µM].

Consider `Sc1ccccc1Cl`, for which the “activity change, negative = cytotoxicity” value is 1.21% [at 42.5 µM].

`CCC(C)(C)O`: the “activity change, negative = cytotoxicity” value is -9.76%.

Turning to `CC(=O)Nc1ccc2c(c1)Cc1ccccc1-2`, the “activity change, negative = cytotoxicity” value was -0.201%.

As to `CCCCOC(C)=O`, the “activity change, negative = cytotoxicity” value is -6.26%.

As to `Nc1c(Br)cc([N+](=O)[O-])cc1[N+](=O)[O-]`, the “activity change, negative = cytotoxicity” value was -20.8%.

Regarding `Cc1cnc(C2=NC(C)(C(C)C)C(=O)N2)c(C(=O)O)c1` (stereo not given), the “activity change, negative = cytotoxicity” value was 1.29%.

On to `C=CCC1(C(C)CC)C(=O)NC(=O)NC1=O` (stereo not given), for which the “activity change, negative = cytotoxicity” value was -0.612% [at 42.5 µM].

`COc1ccc2[nH]cc(CCN(C(C)C)C(C)C)c2c1`: the “activity change, negative = cytotoxicity” value is -4.23%.

`CC(C)Nc1nc(Cl)nc(NC(C)C)n1`: the Potency result was “inactive”.

In the case of `BrCBr`, the “activity change, negative = cytotoxicity” value was -0.415%.

In the case of `Nc1ccccc1C(=O)Oc1ccc2ccccc2c1`, the “activity change, negative = cytotoxicity” value was -13.3%.

As for `OC(c1ccccc1)(c1ccccc1)C1CCNCC1`, the “activity change, negative = cytotoxicity” value was -8.43% [at 42.5 µM].

Turning to `CCC1(CC)C(=O)N=C(O)NC1=O`, the “activity change, negative = cytotoxicity” value was 0.397%.

On to `N#Cc1sc2c(=O)c3ccccc3c(=O)c=2sc1C#N`, for which the Potency is 54.5 µM (active).

In the case of `Cc1nnc2n1-c1sc(CCc3ccc(CC(C)C)cc3)cc1C(c1ccccc1Cl)=NC2C` (stereo not given), the “activity change, negative = cytotoxicity” value was -15.2% [at 42.5 µM].

Regarding `CC(C)N(C(=O)CCl)c1ccccc1`, the Potency result was “inactive”.

As to `O=Cc1ccc2c(c1)OCO2`, the “activity change, negative = cytotoxicity” value is -6.39%.

`COP(=O)(OC)O/C(=C\Cl)c1cc(Cl)c(Cl)cc1Cl`: the “activity change, negative = cytotoxicity” value is -12.5%.

For `N#CNC#N`, the “activity change, negative = cytotoxicity” value is 2.5%.

In the case of `COP(=S)(OC)Oc1ccc(S(=O)(=O)N(C)C)cc1`, the Potency result is “inactive”.

With `CC(C)N1C(=O)c2ccccc2NS1(=O)=O`, the Potency entry was “inactive”.

Regarding `Clc1cccc(Cl)c1`, the Potency result is “inactive”.

As for `C[C@]12CC[C@H]3[C@@H](CCC4=CC(=O)CC[C@@H]43)[C@@H]1CC[C@@H]2OC(=O)CCC1CCCCC1`, the “activity change, negative = cytotoxicity” value is -6.86% [at 42.5 µM].

Take `Cc1ccc([N+](=O)[O-])[c]2c1[O][Hg]2`: the Potency was 18.8 µM (active).

As for `CC(=O)/C=C/c1ccc2c(c1)OCO2`, the “activity change, negative = cytotoxicity” value was 19.2%.

In the case of `C=CC#N`, the Potency result is “inactive”.

Regarding `C[C@H]1[C@H](c2ccc(Cl)cc2)SC(=O)N1C(=O)NC1CCCCC1`, the “activity change, negative = cytotoxicity” value is -14.4%.

As for `CCCC[n+]1ccccc1`, the Potency result was “inactive”.

For `Cc1cc(Cl)ccc1OCCCC(=O)O`, the Potency result is “inactive”.

As to `COP(N)(=S)OC`, the “activity change, negative = cytotoxicity” value was 3.37%.

Turning to `NC1=NC(=O)C(c2ccccc2)O1` (stereo not given), the “activity change, negative = cytotoxicity” value was 14% [at 42.5 µM].

For `CCS(=O)(=O)c1cccnc1S(=O)(=O)NC(=O)Nc1nc(OC)cc(OC)n1`, the “activity change, negative = cytotoxicity” value is -0.314%.

Regarding `CN1CSC(=S)N(C)C1`, the Potency entry is “inactive”.

For `CC(Cl)(Cl)C(=O)O`, the Potency entry was “inactive”.
